These results are taken from PubChem BioAssay AID588855 (National Center for Advancing Translational Sciences (NCATS), 2011).

Molecules are shown by their SMILES. Screen size: about 410,000 compounds; about 5,000 (1.2%) were called active. About 13% were inconclusive and are not listed. Calls come from the whole dose curve; as a rule, active = well fitted inhibition curve with a large enough effect; inconclusive = small, poorly fitted or top-dose-only effect; inactive = no such curve, though single readings can be large or run the other way. The list comes from a sample in which actives are over-represented; it also holds similar structures and randomly drawn compounds. Entries that show only a call come without a potency.
Potency is the fitted concentration of half-maximal effect.

The nature of the experiment: qHTS for Inhibitors of TGF-b. Note: nearly all actives have a fitted effect of over 65% in size. The following applies: HepG2 CAGA-GFP TGF-b/SMAD3 reporter, GFP fluorescence, 18 h, TGF-beta stimulated, 500 pg/mL final; series mostly up to 46.1 µM. Put shortly:
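Smad-responsive CAGA-GFP expression was quantified in HEPG2 cells exposed to compounds and 500 pg/mL final TGF-beta for 18 h at 37 degrees C; unstimulated wells defined full inhibition.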
For `CC1=C(C(=O)N(C(C)C)C(C)C)CC(CC(=O)NCCCCc2ccccc2)C(=O)N1CCC1=CCCCC1` (stereo not given), the Potency is 12.6 µM (active).

Consider `CC(=O)Nc1cc(C(=O)NCc2ccc(F)cc2Cl)ccc1Sc1ccc(Cl)cc1`, for which the Potency result was “inactive”.

With `O=C(NC1CCN(Cc2ccccc2)CC1)c1cc(Br)c(Br)[nH]1`, the Potency result is “inactive”.

Take `CCc1cccc(NC(=O)CSc2nccn2C)c1`: the Potency result is “inactive”.

On to `Cc1cccc(CN2CCN(C3CN(Cc4ccccc4)S(=O)(=O)C3)CC2)c1` (stereo not given), for which the Potency result is “inactive”.

For the compound `CCc1ccc(C2C(C(=O)Nc3ccccc3)=C(C)Nc3c(C(=O)Nc4ccc(C)cc4)cnn32)cc1` (stereo not given), the Potency result is “inactive”.

`COc1ccc(Cn2c(C(=O)O)c(CNCc3cccc(OC)c3)c3ccc(C)cc32)cc1`: the Potency entry is “inactive”.

For `CCOc1cc(C2C(C(=O)c3ccco3)=C(O)C(=O)N2Cc2ccccc2)ccc1O` (stereo not given), the Potency entry is “inactive”.

For the compound `O=C(Nc1ccccc1F)C(c1ccccc1)N1Cc2ccccc2C1=O` (stereo not given), the Potency result is “inactive”.

With `O=C(Nc1cccc(NC(=O)c2ccccc2[N+](=O)[O-])c1)c1ccccc1Cl`, the Potency entry is “inactive”.

`CNC(=O)C[C@H]1C(=O)N(c2ccc(OC)cc2)C[C@@H]1Cc1ccccc1`: the Potency entry was “inactive”.

Turning to `Cc1ccccc1-c1nc(SCC(=O)N(C)c2ccccc2)c2c(=O)n(C)c(=O)n(C)c2n1`, the Potency result was “inactive”.

For the compound `Cc1ccc(Cn2cnc3c(cnn3C(C)(C)C)c2=O)c(F)c1`, the Potency result is “inactive”.

Take `OCCCNc1nccc(-c2cc(Nc3cccc(Cl)c3)ncn2)n1`: the Potency was 0.447 µM (active).

Take `Fc1ccc(-c2ccc(NCCN3CCOCC3)nn2)cc1`: the Potency entry was “inactive”.

Take `Cc1nn(C(C)C(=O)Nc2ccc(C(C)C)cc2)c(=O)c2c1sc1ccccc12` (stereo not given): the Potency result is “inactive”.

In the case of `CCOc1ccc(NC(=O)CCc2c(C)nn(-c3ccc(N4CCCC4)nn3)c2C)cc1`, the Potency entry was “inactive”.

In the case of `CC1(C)Cc2ccccc2-c2c[nH]c(=O)n21`, the Potency result is “inactive”.

Consider `Fc1cccc(Cc2c(-c3ccc(Cl)cc3)nc3ccc(Cl)cn23)c1`, for which the Potency entry is “inactive”.

With `Cc1ccc(CNC(=O)C2CCCN(S(C)(=O)=O)C2)cc1` (stereo not given), the Potency entry was “inactive”.

With `CC(C)[C@@H](NC(=O)OC(C)(C)C)C(=O)NCC1CCC(C(=O)N[C@@H](Cc2ccccc2)C(=O)O)CC1` (stereo not given in full), the Potency entry was “inactive”.

Regarding `Cc1cccc(NC(=O)CCn2c(=O)oc3ccccc32)c1`, the Potency result is “inactive”.

On to `CCc1cccc(NC(=O)Cn2nc(CC)n3c(cc4cc(C)ccc43)c2=O)c1`, for which the Potency result was “inactive”.

For the compound `Cc1oc2cc(Br)c(O)c(Br)c2c1C(=O)c1ccccc1`, the Potency entry is “inactive”.

Take `Cc1ccc(Cl)cc1N(C)C(=O)C1CCCN(c2ncnc3onc(-c4ccc(F)cc4)c23)C1` (stereo not given): the Potency was 11.2 µM (active).

Turning to `CCCCNC(=O)Cn1c(SCc2cccc(Cl)c2)nc2ccncc21`, the Potency entry was “inactive”.

Take `COc1ccc(NS(=O)(=O)c2cc(NC(=O)/C=C/c3cc(OC)c(OC)c(OC)c3)ccc2N2CCCCC2)cc1`: the Potency entry was “inactive”.

As to `Cc1ccc(C)c(N2CCN(S(=O)(=O)c3ccc4c(c3)oc(=O)n4C)CC2)c1`, the Potency result is “inactive”.

Regarding `O=C(Cc1ccccc1)NNC(=O)C1CCN(c2ncccn2)CC1`, the Potency entry is “inactive”.

For the compound `Cc1c(Cl)cccc1NC(=O)CCS(=O)(=O)c1ccc2c(c1)oc(=O)n2C`, the Potency result was “inactive”.

On to `CN1C(=O)c2ccc(C(=O)Nc3ccc(Br)cn3)cc2C1=O`, for which the Potency result is “inactive”.

In the case of `Cc1cc(C)cc(NC(=O)CSc2nc(=O)n(CCN3CCOCC3)c3c2CCC3)c1`, the Potency entry is “inactive”.

With `Cc1cc(-c2n[nH]c(=S)n2/N=C/C(Br)=C/c2ccccc2)n[nH]1`, the Potency was 7.08 µM (active).

On to `O=S(=O)(NCc1ccccc1Br)c1ccccc1Br`, for which the Potency result is “inactive”.

Regarding `O=C(C1CC1)N1CCc2cc(Br)cc(S(=O)(=O)N3CCN(c4ccccc4F)CC3)c21`, the Potency entry is “inactive”.

For the compound `O=C(c1snnc1-c1ccccc1)N1CCOCC1`, the Potency entry was “inactive”.

`CCN1CCC(O)(/C=C/c2ccc(C)cc2)C(C(=O)/C=C/c2ccc(C)cc2)C1` (stereo not given): the Potency is 11.2 µM (active).

For the compound `CC1CC(C)CN(C/C=C/c2ccccc2[N+](=O)[O-])C1` (stereo not given), the Potency entry was “inactive”.

As to `COc1cccc(CNC(=O)c2cccnc2Sc2ccc(Cl)cc2)c1`, the Potency result was “inactive”.

On to `Cc1onc(NC(=O)c2ccc([N+](=O)[O-])o2)c1Br`, for which the Potency was 11.2 µM (active).

For `Cc1nc2ccn(Cc3cccnc3)c(=O)c2cc1C(=O)N1CCN(c2ccccc2F)CC1`, the Potency entry was “inactive”.

`CC(C)(C)c1ccc(C(CC(=O)O)NS(=O)(=O)Cc2ccccc2)cc1` (stereo not given): the Potency entry is “inactive”.

For `O=C(Cn1c(NCCO)nc2ccccc21)c1ccc(Cl)cc1Cl`, the Potency result is “inactive”.

With `COc1ccccc1N1CCN(/N=C\C(Br)=C\c2ccccc2)CC1`, the Potency entry was “inactive”.

For the compound `O=C(CC1C(=O)N(c2ccccc2)C(=O)N1CCc1cccs1)Nc1ccc(F)cc1` (stereo not given), the Potency result was “inactive”.

With `CCOc1cc(C2c3c(-c4ccc(Br)cc4)n[nH]c3C(=O)N2c2ccc(Cl)cc2)ccc1O` (stereo not given), the Potency was 4.47 µM (active).

`COc1cccc2c1C(=O)c1c(O)c3c(c(O)c1C2=O)CC(O)(C(C)=NNC(=O)c1ccc(Cl)c(Cl)c1)CC3OC1CC(N)C(O)C(C)O1` (stereo not given): the Potency is 1.12 µM (active).

With `Cc1ccccc1CS(=O)(=O)CC1Nc2ccc(C(=O)NCc3ccc(Cl)cc3)cc2NC1=O` (stereo not given), the Potency result is “inactive”.

On to `Cc1cc(Nc2cccc(C(F)(F)F)c2)nc2ccc(NC(=O)c3ccc(=O)[nH]c3)cc12`, for which the Potency result was “inactive”.

As for `Cc1ccc(N2CC(C(=O)Nc3ccc(N(C)C)cc3)CC2=O)cc1Cl` (stereo not given), the Potency result is “inactive”.

Turning to `COc1ccccc1Oc1ccc(S(=O)(=O)Nc2cccnc2)cc1`, the Potency result was “inactive”.

Take `CCOc1ccc(NC(=O)c2cnn(-c3ccccc3)c2-n2cccc2)cc1`: the Potency result is “inactive”.

As for `CC(C)c1ccccc1OCC(O)CN(CC(O)COc1cccc2ccccc12)C(C)C` (stereo not given), the Potency is 15.8 µM (active).

In the case of `O=C(CSc1cccc2cccnc12)N/N=C/c1cccnc1`, the Potency was 4.47 µM (active).

Take `CN(C)c1ccc(/C=c2\[nH]c(=O)/c(=C/c3ccc(N(C)C)cc3)[nH]c2=O)cc1`: the Potency result was “inactive”.

For `Cc1cc(C)n(-c2nc(C(F)(F)F)nc3ccccc23)n1`, the Potency result is “inactive”.

Take `COc1cc2nc(NCC(C)c3ccccc3)n3nc(-c4ccccc4)nc3c2cc1OC` (stereo not given): the Potency entry is “inactive”.

`C=CCSc1nsc(NC(=O)Nc2cccc(C(C)=O)c2)n1`: the Potency is 3.55 µM (active).

`CCC(C)N(C(=O)CSc1nnnn1-c1ccccc1OC)C1CCS(=O)(=O)C1` (stereo not given): the Potency entry is “inactive”.

On to `CCCc1cc(C(=O)Nc2ccc(Cl)cn2)cs1`, for which the Potency result was “inactive”.

On to `CCOC(=O)c1c(S(=O)(=O)N2CCCC(C(=O)NCc3cccc(C)c3)C2)c(C)n(C)c1C` (stereo not given), for which the Potency result was “inactive”.

Regarding `N/C(=N\S(=O)(=O)c1cc(C(F)(F)F)cc(C(F)(F)F)c1)c1cccs1`, the Potency is 12.6 µM (active).

`CCOc1ccc(CC(=O)NC2CCN(Cc3ccccc3)CC2)cc1`: the Potency entry is “inactive”.

As to `CCN(CC)C(=O)[C@H]1CC(CC(=O)NCc2ccco2)C(=O)N2CCc3c([nH]c4ccccc34)[C@]12C` (stereo not given in full), the Potency entry is “inactive”.

Take `N#C/C=C/N1CCN(Cc2ccc3c(c2)OCO3)CC1`: the Potency entry was “inactive”.

Consider `COc1ccc(NC(=O)C2CCCN(S(=O)(=O)c3c(C)[nH]c(=O)[nH]c3=O)C2)c(OC)c1` (stereo not given), for which the Potency entry was “inactive”.

`CCN(c1ccc(Cl)cc1)S(=O)(=O)c1nnc(NC(=O)c2ccco2)s1`: the Potency result is “inactive”.

As for `C[C@]12c3[nH]c4ccc(Cl)cc4c3CCN1C(=O)[C@@H](CC(=O)NCCCn1ccnc1)C[C@@H]2C(=O)N1CCOCC1`, the Potency result was “inactive”.

For the compound `COC(=O)c1sc(-c2ccc(C(C)(C)C)cc2)cc1NC(=O)/C=C/C(=O)O`, the Potency was 8.91 µM (active).

For `CC(C)S(=O)(=O)c1oc(-c2ccc(F)cc2)nc1S(=O)(=O)c1ccc(F)cc1`, the Potency was 1.26 µM (active).

`CCN1CCN(c2nc(Nc3cccc(F)c3)nc(N)c2[N+](=O)[O-])CC1`: the Potency entry was “inactive”.

With `Cc1ccc2c(=O)cc(C(=O)Nc3sc4c(c3C(=O)NCc3cccnc3)CCCC4)oc2c1`, the Potency result is “inactive”.

Regarding `COc1ccc(CN2C(=O)C(CC(=O)NCc3cccc4ccccc34)CC(C(=O)N3CCOCC3)=C2C)cc1` (stereo not given), the Potency entry was “inactive”.

Turning to `CCN(CC)CCNC(=O)c1cc2c(=O)oc3ccc(C)cc3c2s1`, the Potency result was “inactive”.

For the compound `Cc1nnc(N2CCC(C(=O)Nc3ccc(F)cc3)CC2)c2nn(-c3ccc(Cl)cc3)c(C)c12`, the Potency was 10 µM (active).

On to `COc1ccccc1Cc1c(-c2ccc(Cl)cc2)nc2ccc(Cl)cn12`, for which the Potency result was “inactive”.

With `CC1(C)C=Cc2c(ccc(C(=O)/C=C/c3ccccc3)c2O)O1`, the Potency result was “inactive”.

As to `CC(C)(C)c1ccc(C(=O)NCC(c2ccc(Cl)cc2)N2CCOCC2)cc1` (stereo not given), the Potency result was “inactive”.

Take `COc1ccc(CCNC(=O)CCc2c(C)nc3c(c(C)nn3-c3ccc(C)c(C)c3)c2C)c(OC)c1OC`: the Potency entry was “inactive”.

Take `CN(C)c1ccc(C=Nc2ccc(/C=C/c3ccnc4ccccc34)cc2)cc1`: the Potency result is “inactive”.

In the case of `COc1cc(NC(=O)c2cncc(-c3ccc(C#N)cc3)c2)cc(C(=O)Nc2cccc(C(F)(F)F)c2)c1`, the Potency entry is “inactive”.

As to `Cc1ccc(CNC(=O)CSc2c(C)cnc3c2c(=O)n(C)c(=O)n3C)cc1`, the Potency entry is “inactive”.

`CC(C)CNc1ncnc2c1nnn2C`: the Potency entry was “inactive”.

For `CC(=O)c1ccc(NC(=O)Nc2ccc([N+](=O)[O-])cc2C)cc1`, the Potency entry was “inactive”.

For `Cc1cccc(NC(=O)c2ccc3nc(C(C)C)oc3c2)c1C`, the Potency entry was “inactive”.

`CC(C)Oc1cc(F)ccc1-c1cc(C(=O)Nc2ccc(F)cc2)[nH]n1`: the Potency result was “inactive”.

On to `CCCNC(=O)C1CCN(c2nc3ccc(C)cc3[nH]2)CC1`, for which the Potency entry was “inactive”.

As for `COc1ccc(CCNCc2c(C(=O)O)c(C)n(Cc3cccc(C)c3)c2C)cc1OC`, the Potency entry was “inactive”.

In the case of `Cc1ccc(C)c(N2CCN(S(=O)(=O)c3ccc4c(c3)C(C(C)C)C(=O)N4)CC2)c1` (stereo not given), the Potency was 15.8 µM (active).

On to `Cc1ccc(C)c(Nc2nnc(-c3ccc(C)c(S(=O)(=O)N4CCCCC4)c3)c3ccccc23)c1`, for which the Potency result was “inactive”.

Consider `Brc1ccc2nc(-c3ccccc3)c(Cc3ccccc3)n2c1`, for which the Potency is 12.6 µM (active).

Take `CCOC(=O)c1ccc(NC(=O)c2nc(SCc3ccc(F)cc3)ncc2Cl)cc1`: the Potency entry was “inactive”.

As to `Cc1cc(C)nc(S/C=C/C(=O)c2ccccc2)n1`, the Potency was 3.16 µM (active).

Take `Oc1c(CN2CCCC2)cc(COCc2ccccc2)c2cccnc12`: the Potency was 4.47 µM (active).

As to `CC(NC(=S)Nc1ccccc1)C1COc2ccccc2O1` (stereo not given), the Potency result was “inactive”.
